In ChEMBL document CHEMBL1201862, “PubChem BioAssay data set” (2004) one finds Potency data, which are given here for three compounds.

About 17,000 (5.5%) of roughly 310,000 compounds were called active. About 11% were inconclusive and are not listed. The rule behind the calls is not given here. Only a selection was taken, and actives are over-represented in it overall.

In the test the target is T1, Nuclear receptor ROR-gamma (Mus musculus) (UniProt P51450).
T1 sequence (whole entry): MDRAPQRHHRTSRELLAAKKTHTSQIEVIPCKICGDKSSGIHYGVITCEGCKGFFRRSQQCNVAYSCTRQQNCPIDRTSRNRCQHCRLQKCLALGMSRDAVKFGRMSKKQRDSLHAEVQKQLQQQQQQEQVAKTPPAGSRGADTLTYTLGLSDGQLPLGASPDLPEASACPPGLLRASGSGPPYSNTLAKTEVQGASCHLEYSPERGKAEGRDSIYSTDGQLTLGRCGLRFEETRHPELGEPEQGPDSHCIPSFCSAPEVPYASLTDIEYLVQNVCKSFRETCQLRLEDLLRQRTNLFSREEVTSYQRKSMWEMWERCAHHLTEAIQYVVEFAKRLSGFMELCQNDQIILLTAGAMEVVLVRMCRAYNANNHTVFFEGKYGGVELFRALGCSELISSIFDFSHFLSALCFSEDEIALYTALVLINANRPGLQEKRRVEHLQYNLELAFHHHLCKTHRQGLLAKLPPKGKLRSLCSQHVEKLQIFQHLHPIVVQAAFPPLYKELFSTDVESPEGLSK
Description: qHTS for inhibitors of ROR gamma transcriptional activity. The test is classed as functional. Background: Quantitative high-throughput screening tests each substance at several concentrations.
Regarding `COc1ccccc1/C=C/C(=O)c1cccs1`, the Potency is 25.1 µM (active).

Turning to `O=C(/C=C/c1ccc(Cl)cc1)c1cccs1`, the Potency was 15.8 µM (active).

On to `c1ccc(-n2ncc3c(NCc4cccnc4)ncnc32)cc1`, for which the Potency was 501 µM (active).
